# According to PubChem BioAssay (NCATS):
# Records with an inconclusive call do not appear. A call without a number means that no potency is given here. Activity calls are given as the source filed them. The call rests on the fitted dose curve; in most records, active means well fitted inhibition curve with a large enough effect; inconclusive means small, poorly fitted or top-dose-only effect; inactive means flat fitted curve, though single readings scatter. Where a SMILES comes first, the peptide text is derived from it. Bridges are numbered along the chain shown (N, C = ends). [ ]: non-standard residue; d: D form. hArg = N=C(N)NCCCC[C@H](N)C(=O)O; Mpa = O=C(O)CCS
# Test system: 3D7
# Assay: qHTS profiling for inhibitors of Plasmodium falciparum proliferation (AID 504749); further: nearly all actives have a fitted effect of over 60% in size
# Details: P. falciparum in erythrocytes, SYBR Green DNA, 72 h; series mostly up to 28.7 µM
# Summary of the method: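 Infected RBCs, 0.3% parasitemia/2.5% Hct final; cpd 72 h, 37 C, 5% CO2; lysis buffer with saponin/triton/SYBR Green I, o/n RT dark; FI 485/535; norm. to artemisinin (0.29 uM) and DMSO.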
row,SMILES,Potency
1,NC(=O)[C@@H]1CSSCCC(=O)N[C@@H](CCCCN=C(N)N)C(=O)NCC(=O)N[C@@H](CC(=O)O)C(=O)N[C@@H](Cc2c[nH]c3ccccc23)C(=O)N2CCC[C@H]2C(=O)N1 ([Mpa][hArg]GDWPC-NH2; disulfide 1-7),inactive
2,CCCCCCCCCCCCCCCCC(C(=O)O)C(O)(CC(=O)O)C(=O)O (centres undefined),inactive
3,COC(=O)c1cccnc1,inactive
4,NC(N)=NS(=O)(=O)c1ccc(N)cc1,inactive
5,Cc1c(C)c2c(c(C)c1OC(=O)c1cccnc1)CC[C@@](C)(CCC[C@H](C)CCC[C@H](C)CCCC(C)C)O2,inactive
6,NC(=O)c1ccc([N+](=O)[O-])cc1Cl,inactive
7,COc1ccc(C(=O)NCc2ccc(OCCN(C)C)cc2)cc1OC,inactive
8,CCS(=O)(=O)CCn1c([N+](=O)[O-])cnc1C,inactive
9,CC(=O)Nc1ccccc1,inactive
10,O=C(O)CCC(=O)O,inactive
11,CC[N+](CC)(CC(=O)Nc1c(C)cccc1C)Cc1ccccc1,inactive
12,NC(=O)CC[C@@H](N)C(=O)O,inactive
13,O=C(O)CNC(=O)c1ccccc1I,inactive
14,CN/C(=C\[N+](=O)[O-])NCCSCc1csc(CN(C)C)n1,inactive
15,O=C(/C=C/c1ccccc1)OCc1ccccc1,inactive
16,CCCCOC(=O)c1ccc(N)cc1,inactive
17,CC(C)C[C@@H](N)C(=O)O,inactive
18,CC(C)(C)C(=O)OCOC(=O)[C@@H]1N2C(=O)[C@@H](NC(=O)[C@H](N)c3ccccc3)[C@H]2SC1(C)C,inactive
19,O=C(OOC(=O)c1ccccc1)c1ccccc1,inactive
